Drawing on PubChem BioAssay (Tox21), this text covers outcome for 37 compounds.

Active and inactive are the calls of the source. The call rests on the fitted dose curve; in most records, active means well fitted curve in the direction sought with a large enough effect in the repeat runs; inconclusive means weak or mixed curves; inactive means flat fitted curve, though single readings scatter.

The nature of the first assay: qHTS assay to test for compound auto fluorescence at 535 nm (green) in HEK293 cell free culture (AID 720682). Particulars: cell-free medium, green autofluorescence 485/535 nm; series mostly up to 91.3 µM. The procedure, abridged: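 No cells present: wells hold DMEM supplemented with 10% FBS, into which compound or vehicle is pinned. Green emission is then recorded (485 nm excitation, 535 nm emission) and scaled to fluorescein.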
With `O=C1C=CC(=O)C=C1`, the compound was called inactive.
For `C=CCc1ccc2c(c1)OCO2`, the result was inactive.
Take `CCCCOCCOP(=O)(OCCOCCCC)OCCOCCCC`: the compound was called inactive.
For the compound `N[C@@H](Cc1ccc(N(CCCl)CCCl)cc1)C(=O)O`, the result was inactive.
Consider `CCC(=O)O[C@H]1CC[C@H]2[C@@H]3CCC4=CC(=O)CC[C@]4(C)[C@H]3CC[C@]12C`, for which the result was inactive.
As to `CCOC(=S)S`, the result was inactive.
Turning to `Nn1cnnc1`, the compound was classed as inactive.
On to `c1ccc(N=Nc2ccccc2)cc1`, for which the outcome was inactive.
In the case of `COc1ccc(C=O)cc1`, the compound was classed as inactive.
Consider `ClC1C(Cl)C(Cl)C(Cl)C(Cl)C1Cl` (stereo not drawn), for which the outcome was inactive.
In the case of `c1ccc(NNc2ccccc2)cc1`, the call was inactive.
As for `C[C@]12CCC(=O)C(O)=C1CC[C@@H]1[C@@H]2CC[C@]2(C)C(=O)CC[C@@H]12`, the compound was classed as inactive.
Still for that read-out and setting: the value for `CCN(CC)N=O` was “inactive”.
For `CCCCN(CCCC)N=O`, the outcome was inactive.
Still for that read-out and setting: the value for `C=CCN(CC=C)C(=O)C(Cl)Cl` was “inactive”; that for `O=C(O)C(F)(F)C(F)(F)C(F)(F)C(F)(F)C(F)(F)C(F)(F)C(F)(F)F` was “inactive”.
Still for that read-out and setting: the value for `CCOP(=S)(OCC)O/N=C(\C#N)c1ccccc1` was “inactive”; that for `Nc1ccc(Cl)c(Cl)c1` was “inactive”; that for `N#CCCCl` was “inactive”.
For the compound `O=[N+]([O-])c1cccc2ccccc12`, the outcome was inactive.
For the compound `CCN(CC)C(=O)SCc1ccc(Cl)cc1`, the result was inactive.
Turning to `COP(=O)(OC)OC`, the call was inactive.
Consider `Nc1ccc(-c2ccccc2)cc1`, for which the outcome was inactive.
In the case of `O=[N+]([O-])c1ccc(O)c([N+](=O)[O-])c1`, the outcome was inactive.
With `CN(C)C(=O)Nc1ccc(Cl)cc1`, the compound was called inactive.
Same read-out and setting: the value for `Oc1cc(Cl)ccc1Oc1ccc(Cl)cc1Cl` was “inactive”; that for `Nc1ccc(Cl)cc1N` was “inactive”.
Still for that read-out and setting: the value for `COP(=S)(OC)Oc1cc(Cl)c(Cl)cc1Cl` was “inactive”; that for `CC(C)C(=O)OCC(C)(C)C(OC(=O)C(C)C)C(C)C` (stereo not drawn) was “inactive”.
In the case of `C#C[C@]1(O)CC[C@H]2[C@@H]3CCC4=CC(=O)CC[C@]4(C)[C@H]3CC[C@@]21C`, the compound was classed as inactive.
On to `NNC(N)=S`, for which the compound was called inactive.
On to `Oc1c(Cl)c(Cl)c(Cl)c(Cl)c1Cl`, for which the compound was called inactive.
Turning to `CCCCCCOC(=O)c1ccccc1C(=O)OCCCCCC`, the outcome was inactive.
With `Cc1cc(Cl)ccc1OCCCC(=O)O`, the result was inactive.
For `CC(C)N(C(=O)SCC(Cl)=C(Cl)Cl)C(C)C`, the call was inactive.
Consider `O=c1oc2ccccc2c(O)c1C(CC(O)c1ccc(-c2ccc(Br)cc2)cc1)c1ccccc1` (stereo not drawn), for which the call was inactive.
On to `CCCCC(CC)COC(=O)c1ccc(C(=O)OCC(CC)CCCC)c(C(=O)OCC(CC)CCCC)c1` (stereo not drawn), for which the outcome was inactive.

A short description of the next assay: qHTS assay to test for compound auto fluorescence at 590 nm (red) in HEK293 cell free culture (AID 720683). Particulars: cell-free medium autofluorescence, Ex540/Em590 red; series mostly up to 91.3 µM. The procedure, abridged:
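Cell-free wells of DMEM with 10% FBS received compound, and intrinsic fluorescence was read at excitation/emission 540/590 nm. Values expressed as equivalence to Rose Bengal sodium.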
Background: Quantitative high-throughput screening tests each substance at several concentrations.
`O=C1C=CC(=O)C=C1`: the compound was called inactive.
For the compound `CCCCOCCOP(=O)(OCCOCCCC)OCCOCCCC`, the call was inactive.
On to `N[C@@H](Cc1ccc(N(CCCl)CCCl)cc1)C(=O)O`, for which the compound was called inactive.
On to `CCOC(=S)S`, for which the compound was classed as inactive.
Consider `Nn1cnnc1`, for which the compound was called inactive.
Turning to `c1ccc(N=Nc2ccccc2)cc1`, the compound was classed as inactive.
With `c1ccc(NNc2ccccc2)cc1`, the compound was called inactive.
`C[C@]12CCC(=O)C(O)=C1CC[C@@H]1[C@@H]2CC[C@]2(C)C(=O)CC[C@@H]12`: the call was inactive.
Consider `CCCCN(CCCC)N=O`, for which the compound was called inactive.
On to `C=CCN(CC=C)C(=O)C(Cl)Cl`, for which the outcome was inactive.
For `CCOP(=S)(OCC)O/N=C(\C#N)c1ccccc1`, the outcome was inactive.
Regarding `Nc1ccc(Cl)c(Cl)c1`, the result was inactive.
Still for that read-out and setting: the value for `N#CCCCl` was “inactive”; that for `O=[N+]([O-])c1cccc2ccccc12` was “inactive”.
On to `CCN(CC)C(=O)SCc1ccc(Cl)cc1`, for which the call was inactive.
Still for that read-out and setting: the value for `Nc1ccc(-c2ccccc2)cc1` was “inactive”; that for `O=[N+]([O-])c1ccc(O)c([N+](=O)[O-])c1` was “inactive”; that for `CN(C)C(=O)Nc1ccc(Cl)cc1` was “inactive”.
On to `Nc1ccc(Cl)cc1N`, for which the compound was classed as inactive.
On the same count and under the same terms, the value for `COP(=S)(OC)Oc1cc(Cl)c(Cl)cc1Cl` was “inactive”; that for `C#C[C@]1(O)CC[C@H]2[C@@H]3CCC4=CC(=O)CC[C@]4(C)[C@H]3CC[C@@]21C` was “inactive”.
`Oc1c(Cl)c(Cl)c(Cl)c(Cl)c1Cl`: the compound was classed as inactive.
Take `CC(C)N(C(=O)SCC(Cl)=C(Cl)Cl)C(C)C`: the outcome was inactive.
On to `CCCCC(CC)COC(=O)c1ccc(C(=O)OCC(CC)CCCC)c(C(=O)OCC(CC)CCCC)c1` (stereo not drawn), for which the compound was classed as inactive.

A short description of the next assay: qHTS assay to test for compound auto fluorescence at 590 nm (red) in HepG2 cell free culture (AID 720684). Particulars: cell-free medium autofluorescence, red 540/590 nm; series mostly up to 91.3 µM. In outline:
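Auto fluorescence equivalency versus Rose Bengal sodium, red channel Ex/Em 540/590 nm; compounds in cell-free MEM/10% FBS; DMSO vehicle control.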
As to `O=C1C=CC(=O)C=C1`, the call was inactive.
`C=CCc1ccc2c(c1)OCO2`: the compound was called inactive.
For the compound `CCCCOCCOP(=O)(OCCOCCCC)OCCOCCCC`, the result was inactive.
Still for that read-out and setting: the value for `N[C@@H](Cc1ccc(N(CCCl)CCCl)cc1)C(=O)O` was “inactive”; that for `CCC(=O)O[C@H]1CC[C@H]2[C@@H]3CCC4=CC(=O)CC[C@]4(C)[C@H]3CC[C@]12C` was “inactive”.
Take `CCOC(=S)S`: the compound was classed as inactive.
Consider `Nn1cnnc1`, for which the result was inactive.
Turning to `c1ccc(N=Nc2ccccc2)cc1`, the outcome was inactive.
With `COc1ccc(C=O)cc1`, the call was inactive.
Turning to `ClC1C(Cl)C(Cl)C(Cl)C(Cl)C1Cl` (stereo not drawn), the outcome was inactive.
Consider `c1ccc(NNc2ccccc2)cc1`, for which the compound was classed as inactive.
`C[C@]12CCC(=O)C(O)=C1CC[C@@H]1[C@@H]2CC[C@]2(C)C(=O)CC[C@@H]12`: the compound was called inactive.
Take `CCN(CC)N=O`: the result was inactive.
Turning to `CCCCN(CCCC)N=O`, the result was inactive.
Take `C=CCN(CC=C)C(=O)C(Cl)Cl`: the call was inactive.
As for `O=C(O)C(F)(F)C(F)(F)C(F)(F)C(F)(F)C(F)(F)C(F)(F)C(F)(F)F`, the call was inactive.
Still for that read-out and setting: the value for `CCOP(=S)(OCC)O/N=C(\C#N)c1ccccc1` was “inactive”; that for `Nc1ccc(Cl)c(Cl)c1` was “inactive”; that for `N#CCCCl` was “inactive”.
In the case of `O=[N+]([O-])c1cccc2ccccc12`, the compound was called inactive.
Regarding `CCN(CC)C(=O)SCc1ccc(Cl)cc1`, the outcome was inactive.
For `COP(=O)(OC)OC`, the compound was classed as inactive.
Same read-out and setting: the value for `Nc1ccc(-c2ccccc2)cc1` was “inactive”; that for `O=[N+]([O-])c1ccc(O)c([N+](=O)[O-])c1` was “inactive”.
With `CN(C)C(=O)Nc1ccc(Cl)cc1`, the compound was called inactive.
Regarding `Oc1cc(Cl)ccc1Oc1ccc(Cl)cc1Cl`, the outcome was inactive.
On the same count and under the same terms, the value for `Nc1ccc(Cl)cc1N` was “inactive”.
Consider `COP(=S)(OC)Oc1cc(Cl)c(Cl)cc1Cl`, for which the call was inactive.
In the case of `CC(C)C(=O)OCC(C)(C)C(OC(=O)C(C)C)C(C)C` (stereo not drawn), the result was inactive.
On to `C#C[C@]1(O)CC[C@H]2[C@@H]3CCC4=CC(=O)CC[C@]4(C)[C@H]3CC[C@@]21C`, for which the compound was classed as inactive.
With `NNC(N)=S`, the call was inactive.
For `Oc1c(Cl)c(Cl)c(Cl)c(Cl)c1Cl`, the compound was classed as inactive.
Consider `CCCCCCOC(=O)c1ccccc1C(=O)OCCCCCC`, for which the result was inactive.
On to `Cc1cc(Cl)ccc1OCCCC(=O)O`, for which the result was inactive.
Turning to `CC(C)N(C(=O)SCC(Cl)=C(Cl)Cl)C(C)C`, the call was inactive.
On the same count and under the same terms, the value for `O=c1oc2ccccc2c(O)c1C(CC(O)c1ccc(-c2ccc(Br)cc2)cc1)c1ccccc1` (stereo not drawn) was “inactive”.
Consider `CCCCC(CC)COC(=O)c1ccc(C(=O)OCC(CC)CCCC)c(C(=O)OCC(CC)CCCC)c1` (stereo not drawn), for which the result was inactive.
